Measured values: PubChem BioAssay (EPA / NIEHS)
Inconclusive results are not listed. The source made the active and inactive calls. How the source made its calls, unless noted: active means hit-call score of the fitted dose curve at least 0.9, where 1 is the maximum; inactive means score below 0.9.

Tests used:
[1] = ATG_CRE_CIS: Attagene CIS-FACTORIAL HepG2 Assay for human cAMP Responsive Element (CRE) binding protein 3 (AID 2282926); settings: HepG2 CRE cis-reporter, Attagene multiplexed mRNA; actives raise or lower the signal
In short: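 HepG2 cells transiently transfected with cis-element-driven multiple reporter transcription units; CRE reporter mRNA measured 24 h after dosing by RT-PCR, 6-FAM labelling, HpaI digestion and capillary electrophoresis. Bidirectional fit versus DMSO baseline.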

[2] = ATG_DR4_LXR_CIS: Attagene CIS-FACTORIAL HepG2 Assay for human Liver X Receptor (LXR), DR4 submotif (AID 2282929); settings: HepG2 Attagene DR4 cis-reporter, mRNA transcription; actives raise or lower the signal
In short: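 The endpoint is DR4-element-driven reporter transcripts after 24 h chemical exposure of transfected HepG2 cells. These were measured via RT-PCR and capillary electrophoresis, and gain or loss of signal was fitted relative to DMSO controls.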

[3] = ATG_AP_1_CIS: Attagene CIS-FACTORIAL HepG2 Assay for human Activator Protein 1 (AP-1) (AID 2282931); settings: HepG2 Attagene cis-factorial AP-1 reporter mRNA; actives raise or lower the signal
In short: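 Readout is reporter transcript level from endogenous transcription factor activity, quantified by RT-PCR with fluorescent primer extension and capillary electrophoresis. Transiently transfected HepG2 cells, 24 h exposure. Curves fitted both directions versus DMSO.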

[4] = ATG_AP_2_CIS: Attagene CIS-FACTORIAL HepG2 Assay for human Activator Protein 2 (AP-2) (AID 2282932); settings: HepG2 AP-2 cis-reporter, Attagene transcription factor profiling; actives raise or lower the signal
In short: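 Step one: transient transfection of HepG2 with reporter transcription units. Step two: 24 h chemical exposure. Step three: RNA extraction, RT-PCR, labelled fragment analysis by capillary electrophoresis; DMSO serves as baseline.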

[5] = target: Transcription factor E2F1 (Homo sapiens) (UniProt Q01094); experiment: ATG_E2F_CIS: Attagene CIS-FACTORIAL HepG2 Assay for human E2F Transcription Factor 1 (AID 2282935); settings: HepG2 Attagene cis-reporter, E2F reporter RNA transcripts; actives raise or lower the signal
In short: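 Total RNA from 24 h-treated, reporter-transfected HepG2 cells undergoes DNase I treatment, oligo(dT) reverse transcription, PCR and 6-FAM primer extension before capillary electrophoresis.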

[6] = ATG_M_61_CIS: Attagene CIS-FACTORIAL HepG2 Assay for M61 Transcription Factor (Internal Marker) (AID 2282937); settings: HepG2 Attagene CIS-FACTORIAL M61 internal marker reporter; actives raise or lower the signal
In short: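 Readout is reporter mRNA by RT-PCR, fluorescent primer extension and capillary electrophoresis, with gain or loss fitted relative to DMSO. Transfected HepG2 cells carrying endogenous-TF-driven cis reporters were exposed to chemicals for 24 hours.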

[7] = ATG_EGR_CIS: Attagene CIS-FACTORIAL HepG2 Assay for human Early Growth Response 1 (EGR1) (AID 2282938); settings: HepG2 Attagene CIS-FACTORIAL EGR reporter mRNA; actives raise or lower the signal
In short: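 After 24 h compound exposure, RNA from reporter-transfected HepG2 cells was reverse-transcribed, PCR-amplified, fluorescently labelled and resolved by capillary electrophoresis. EGR1 reporter transcript changes, up or down, were fitted against DMSO, reflecting endogenous transcription-factor activity.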

[8] = ATG_M_19_CIS: Attagene CIS-FACTORIAL HepG2 Assay for M19 Transcription Factor (Internal Marker) (AID 2282939); settings: HepG2 Attagene CIS-FACTORIAL M19 internal marker reporter; actives raise or lower the signal
In short: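 Background-control endpoint from a multiplexed HepG2 reporter panel. Cells carrying cis-regulated reporter constructs are treated 24 h, then reporter transcripts are amplified, fluorescently labelled and sized by capillary electrophoresis. DMSO defines baseline.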

[9] = ATG_Ets_CIS: Attagene CIS-FACTORIAL HepG2 Assay for human Erythroblast Transformation Specific (ETS) (AID 2282941); settings: HepG2 ETS cis-reporter transcription, actives raise or lower the signal
In short: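 HepG2 cells transiently transfected with cis-promoter reporter transcription units were dosed for 24 h; reporter mRNA was measured by RT-PCR, 6-FAM primer extension, HpaI digestion and capillary electrophoresis, with bidirectional fitting against DMSO baseline.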

[10] = target: Hepatocyte nuclear factor 3-beta (Homo sapiens) (UniProt Q9Y261); experiment: ATG_FoxA2_CIS: Attagene CIS-FACTORIAL HepG2 Assay for human Forkhead box A2 (FOXA2) (AID 2282942); settings: HepG2 cis-reporter transcription factor activity, 24 h; actives raise or lower the signal
In short: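 Endogenous transcription factor activity is captured via cis-element-driven reporter transcripts in transfected HepG2. Total RNA taken at 24 h post-dosing; labelled RT-PCR products resolved by capillary electrophoresis. Gain or loss fitted versus DMSO.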

[11] = ATG_GATA_CIS: Attagene CIS-FACTORIAL HepG2 Assay for human GATA Binding Protein (AID 2282944); settings: HepG2 GATA cis-element reporter, Attagene multiplex mRNA; actives raise or lower the signal
In short: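 Endogenous transcription factor activity was captured through cis-promoter-driven reporters in transfected HepG2 cells. After 24 h exposure, reporter transcripts were quantified by RT-PCR with fluorescent capillary electrophoresis, and responses fitted both directions against DMSO.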

[12] = ATG_GLI_CIS: Attagene CIS-FACTORIAL HepG2 Assay for human Zinc Finger Protein GLI1 (AID 2282945); settings: HepG2, Attagene cis-factorial reporter mRNA, GLI element; actives raise or lower the signal
In short: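 Bidirectional curve fits relative to DMSO, using reporter mRNA levels from RT-PCR plus capillary electrophoresis. Cells were HepG2 transiently carrying cis-regulated reporter constructs, harvested 24 h after dosing.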

[13] = ATG_ISRE_CIS: Attagene CIS-FACTORIAL HepG2 Assay for human Interferon Regulatory Factor 1 (IRF1) binding to an Interferon-Stimulated Response Element (ISRE) (AID 2282948); settings: HepG2 ISRE cis-reporter (Attagene), mRNA transcription readout; actives raise or lower the signal
In short: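 HepG2 cells transiently transfected with multiplexed cis-promoter reporter units; after 24 h compound exposure, reporter mRNA quantified by RT-PCR, FAM labelling, HpaI digestion and capillary electrophoresis. Bidirectional fit versus DMSO baseline.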

[14] = ATG_M_32_CIS: Attagene CIS-FACTORIAL HepG2 Assay for M32 Transcription Factor (Internal Marker) (AID 2282949); settings: HepG2 Attagene cis-factorial M32 reporter, mRNA; actives raise or lower the signal;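 further: background control marker of the multiplexed CIS panel rather than a real target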
In short: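 Internal background marker read-out: RT-PCR/capillary electrophoresis fluorescence of reporter transcripts from transiently transfected HepG2 cells after 24 h chemical exposure. Activity fitted bidirectionally relative to DMSO negative control.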

[15] = ATG_M_06_CIS: Attagene CIS-FACTORIAL HepG2 Assay for M06 Transcription Factor (Internal Marker) (AID 2282950); settings: HepG2 Attagene CIS-FACTORIAL M06 internal marker reporter; actives raise or lower the signal
In short: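 Steps: transfect HepG2 with multiplexed cis-element reporter constructs; dose chemical 24 h; extract RNA with DNase treatment; reverse-transcribe, PCR-amplify, 6-FAM label, HpaI digest; separate fragments by capillary electrophoresis. Activity fitted both directions versus DMSO.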

[16] = ATG_MRE_CIS: Attagene CIS-FACTORIAL HepG2 Assay for human Metal Responsive Element (MRE) (AID 2282954); settings: HepG2 MRE cis-reporter transcription, Attagene multiplex; actives raise or lower the signal
In short: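 After a 24 h chemical exposure, transiently transfected HepG2 cells yield RNA whose reporter sequences are amplified, FAM-labelled and sized by capillary electrophoresis. Curves are fitted bidirectionally relative to DMSO.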

[17] = target: Paired box protein Pax-6 (Homo sapiens) (UniProt P26367); experiment: ATG_Pax6_CIS: Attagene CIS-FACTORIAL HepG2 Assay for human Paired Box 6 (PAX6) (AID 2282956); settings: HepG2 CIS-FACTORIAL PAX6 reporter transcription, RNA readout; actives raise or lower the signal
In short: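 HepG2 cells transiently transfected with multiplexed cis-promoter reporter units (endogenous TF activity) were dosed for 24 h. Reporter mRNA was quantified by RT-PCR, 6-FAM labeling, HpaI digestion and capillary electrophoresis; bidirectional fitting versus DMSO baseline.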

[18] = ATG_PXRE_CIS: Attagene CIS-FACTORIAL HepG2 Assay for human Pregnane X Receptor Element (PXRE) (AID 2282957); settings: HepG2 Attagene CIS-FACTORIAL PXRE reporter, mRNA; actives raise or lower the signal
In short: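 HepG2 cells transiently transfected with cis-element-driven multiplexed reporter units; after 24 h chemical exposure, reporter mRNA measured by RT-PCR, 6-FAM labelling, HpaI digestion and capillary electrophoresis. Bidirectional fitting relative to DMSO.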

[19] = target: Transcription factor Sp1 (Homo sapiens) (UniProt P08047); experiment: ATG_Sp1_CIS: Attagene CIS-FACTORIAL HepG2 Assay for human Specificity Protein 1 (Sp1) (AID 2282961); settings: HepG2 Sp1 cis-reporter transcription, actives raise or lower the signal
In short: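 Read-out is reporter transcript level, measured by RT-PCR and fluorescent capillary electrophoresis after 24 h chemical treatment. System: transiently transfected HepG2 cells reporting endogenous transcription factor activity; gain or loss fitted against DMSO baseline.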

[20] = target: Androgen receptor (Homo sapiens) (UniProt P10275); experiment: ATG_AR_TRANS: Attagene TRANS-FACTORIAL HepG2 Assay for human Androgen Receptor (AR) (AID 2282973; active means hit-call score of the fitted dose curve at least 0.9, where 1 is the maximum); settings: HepG2 Attagene TRANS-FACTORIAL AR reporter transcription
In short: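 HepG2 cells transiently transfected with AR-Gal4 chimera and GAL4-UAS reporter units; chemical exposure 24 h. Reporter mRNA quantified by RT-PCR with fluorescent labelling and capillary electrophoresis; gain-of-signal fitted against DMSO.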

Measured: AC50

Chain of Paired box protein Pax-6 (Homo sapiens) (P26367 whole entry, looked up): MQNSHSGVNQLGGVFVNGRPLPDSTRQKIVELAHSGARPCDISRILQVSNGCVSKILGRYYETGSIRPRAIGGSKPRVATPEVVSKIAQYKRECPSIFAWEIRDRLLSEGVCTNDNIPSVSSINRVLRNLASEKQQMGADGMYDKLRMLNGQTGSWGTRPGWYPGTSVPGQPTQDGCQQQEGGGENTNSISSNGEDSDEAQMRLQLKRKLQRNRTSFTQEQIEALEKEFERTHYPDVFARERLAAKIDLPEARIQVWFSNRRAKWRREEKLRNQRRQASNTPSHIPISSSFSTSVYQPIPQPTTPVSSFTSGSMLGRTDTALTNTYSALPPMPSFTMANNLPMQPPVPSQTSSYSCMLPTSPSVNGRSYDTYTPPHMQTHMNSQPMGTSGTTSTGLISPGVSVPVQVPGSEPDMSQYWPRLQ
Chain of Transcription factor E2F1 (Homo sapiens) (Q01094 whole entry, looked up): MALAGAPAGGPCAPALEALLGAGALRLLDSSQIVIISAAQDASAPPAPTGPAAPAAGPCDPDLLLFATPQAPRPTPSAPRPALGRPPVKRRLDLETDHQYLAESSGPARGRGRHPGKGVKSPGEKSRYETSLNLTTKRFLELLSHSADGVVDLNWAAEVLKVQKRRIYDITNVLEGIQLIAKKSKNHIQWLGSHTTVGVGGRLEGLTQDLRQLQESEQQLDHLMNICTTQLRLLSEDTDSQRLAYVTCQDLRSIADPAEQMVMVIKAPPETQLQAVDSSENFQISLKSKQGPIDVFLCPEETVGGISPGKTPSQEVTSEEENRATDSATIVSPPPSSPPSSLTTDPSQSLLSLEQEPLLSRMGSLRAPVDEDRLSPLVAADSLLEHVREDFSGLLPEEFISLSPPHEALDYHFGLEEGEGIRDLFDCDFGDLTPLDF
Chain of Transcription factor Sp1 (Homo sapiens) (P08047 whole entry, looked up): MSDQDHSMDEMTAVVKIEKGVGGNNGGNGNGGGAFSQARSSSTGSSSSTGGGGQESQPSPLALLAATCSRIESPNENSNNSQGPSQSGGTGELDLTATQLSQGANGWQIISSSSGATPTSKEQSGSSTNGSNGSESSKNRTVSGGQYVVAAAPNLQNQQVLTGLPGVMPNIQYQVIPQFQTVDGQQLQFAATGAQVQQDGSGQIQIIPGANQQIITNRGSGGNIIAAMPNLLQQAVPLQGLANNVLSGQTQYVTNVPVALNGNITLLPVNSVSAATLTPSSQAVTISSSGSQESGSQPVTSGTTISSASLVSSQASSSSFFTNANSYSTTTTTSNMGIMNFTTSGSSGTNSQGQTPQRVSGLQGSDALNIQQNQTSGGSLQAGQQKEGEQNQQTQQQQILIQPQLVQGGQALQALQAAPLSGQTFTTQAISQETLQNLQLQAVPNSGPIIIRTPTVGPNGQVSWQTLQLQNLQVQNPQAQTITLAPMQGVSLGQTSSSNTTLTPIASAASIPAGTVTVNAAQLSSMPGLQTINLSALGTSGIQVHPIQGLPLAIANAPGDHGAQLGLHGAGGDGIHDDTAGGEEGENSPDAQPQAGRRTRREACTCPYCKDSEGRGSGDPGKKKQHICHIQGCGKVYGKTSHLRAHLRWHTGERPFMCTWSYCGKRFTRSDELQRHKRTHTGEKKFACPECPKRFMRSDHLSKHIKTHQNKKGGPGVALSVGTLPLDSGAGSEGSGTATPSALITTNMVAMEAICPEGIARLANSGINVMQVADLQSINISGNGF
Chain of Hepatocyte nuclear factor 3-beta (Homo sapiens) (Q9Y261 whole entry, looked up): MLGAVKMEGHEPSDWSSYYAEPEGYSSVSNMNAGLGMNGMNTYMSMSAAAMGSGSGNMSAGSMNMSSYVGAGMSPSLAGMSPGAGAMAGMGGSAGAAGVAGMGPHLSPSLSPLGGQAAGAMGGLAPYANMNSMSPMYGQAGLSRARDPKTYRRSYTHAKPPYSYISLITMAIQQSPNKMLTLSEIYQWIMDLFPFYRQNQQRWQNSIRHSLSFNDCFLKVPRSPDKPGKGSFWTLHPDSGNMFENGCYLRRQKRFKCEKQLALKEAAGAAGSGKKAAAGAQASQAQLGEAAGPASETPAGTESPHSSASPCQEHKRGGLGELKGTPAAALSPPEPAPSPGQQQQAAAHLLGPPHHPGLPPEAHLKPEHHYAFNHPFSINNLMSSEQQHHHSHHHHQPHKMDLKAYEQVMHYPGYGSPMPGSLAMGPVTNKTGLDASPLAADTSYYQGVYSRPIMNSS
Chain of Androgen receptor (Homo sapiens) (P10275 whole entry, looked up, the tested form may be a part): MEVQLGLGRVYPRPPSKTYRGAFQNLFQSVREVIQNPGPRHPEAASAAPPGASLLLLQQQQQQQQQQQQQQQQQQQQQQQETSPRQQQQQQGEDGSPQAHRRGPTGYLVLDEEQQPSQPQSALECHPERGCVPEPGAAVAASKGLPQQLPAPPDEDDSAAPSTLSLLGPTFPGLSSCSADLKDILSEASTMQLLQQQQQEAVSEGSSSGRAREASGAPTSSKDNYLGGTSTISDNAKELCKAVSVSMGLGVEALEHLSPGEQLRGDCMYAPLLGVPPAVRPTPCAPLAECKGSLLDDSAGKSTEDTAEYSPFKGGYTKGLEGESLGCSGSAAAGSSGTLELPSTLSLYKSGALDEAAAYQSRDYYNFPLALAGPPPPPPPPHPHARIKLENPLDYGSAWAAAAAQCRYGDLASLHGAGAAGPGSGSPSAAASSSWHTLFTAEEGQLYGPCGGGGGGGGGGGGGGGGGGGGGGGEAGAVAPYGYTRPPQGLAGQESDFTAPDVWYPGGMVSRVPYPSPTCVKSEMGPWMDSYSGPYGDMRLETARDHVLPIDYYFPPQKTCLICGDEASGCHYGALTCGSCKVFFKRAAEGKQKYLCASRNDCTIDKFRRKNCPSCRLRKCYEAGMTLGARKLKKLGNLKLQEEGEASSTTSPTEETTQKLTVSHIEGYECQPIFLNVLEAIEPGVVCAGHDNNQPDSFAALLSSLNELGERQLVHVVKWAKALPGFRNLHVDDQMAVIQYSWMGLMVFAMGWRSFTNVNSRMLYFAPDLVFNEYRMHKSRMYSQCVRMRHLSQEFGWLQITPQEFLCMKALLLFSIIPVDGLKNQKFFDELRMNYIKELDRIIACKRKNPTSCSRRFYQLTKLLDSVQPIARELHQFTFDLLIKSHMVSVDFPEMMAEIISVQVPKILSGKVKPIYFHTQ

CC1(C)C(=O)NC(=O)NC1=O
not listed: [20]
inactive: all other assays above

O=S(=O)(O)O
not listed: [20]
inactive: all other assays above

CCCCCc1cc(O)cc(O)c1
active: [2] 154 µM | [7] 100 µM | [16] 100 µM | [17] 146 µM | [18] 9.47 µM
not listed: [20]
inactive: all other assays above

Nc1c(Cl)c(Cl)c(Cl)c(Cl)c1Cl
active: [18] 15.4 µM
inactive: all other assays above

C=CC(=O)OCCO
active: [1] 116 µM | [2] 123 µM | [3] 75.6 µM | [7] 116 µM | [16] 70.9 µM | [19] 156 µM
not listed: [20]
inactive: all other assays above
